# Most compounds without a hit are left out; they make up all but 17% or so of the library.
# DT40 TDP1 no CPT – qHTS for Inhibitors of human tyrosyl-DNA phosphodiesterase 1 (TDP1): qHTS in cells in absence of CPT; DT40 Tdp1-/- hTDP1 cells, no CPT, ATP luminescence, 48 h; Potency, µM (doses to about 46.2 µM), usual class: inhibitors; hit rate 15% among 420,000; AID 686978, 2013; note: nearly all actives have a fitted effect of over 55% in size
#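 Cells were dispensed at 400 per well, compounds added by pin tool, plates incubated ≥48 hr at 37 °C, then CellTiter-Glo added for 30 min at room temperature before luminescence reading. Line: DT40 Tdp1-/- complemented with hTDP1; camptothecin omitted.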
# ClpP mod – qHTS Assay for Activators of ClpP | ATP-dependent Clp protease proteolytic subunit (Bacillus subtilis (strain 168)), P80244 | purified B. subtilis ClpP, FRET peptide cleavage, 20 min | Potency, µM (titrated, usually from 57.5 µM) | hit rate 1.9% among 340,000 | AID 651965, 2013; active = well fitted falling curve with a large enough effect; inconclusive = small, poorly fitted or top-dose-only effect; inactive = no such curve, though single readings can be large or run the other way; note: the source files actives as falling curves though it sought activators and does not explain the sign; nearly all actives have a fitted effect of over 65% in size
#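 FRET quenching reversal measured ClpP activation: 10 microg/mL B. subtilis ClpP at pH 8 with the FRET-FV decapeptide, read at 430 nm after 320 nm excitation. The 20-min minus 0-min signal was scaled between DMSO/no-enzyme wells and ADEP (5.8 microM final).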
# DT40 TDP1 CPT – DT40-hTDP1 cell growth loss with CPT | chicken DT40 Tdp1-/-;hTDP1 cells + 20 nM CPT, ATP luminescence, 48 h | Potency, µM (highest dose often 46.2 µM), usual class: inhibitors | hit rate 12% among 420,000 | AID 686979; note: nearly all actives have a fitted effect of over 55% in size
#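 Chicken DT40 Tdp1-/- cells stably complemented with human TDP1 were seeded at 400 cells/well in medium containing 20 nM camptothecin, exposed to pin-transferred compounds, and grown at 37 °C for at least 48 hr. Viability was read as ATP luminescence.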
# TDP1 inh – inhibitors of human tyrosyl-DNA phosphodiesterase TDP1 | recombinant TDP1, AlphaScreen DNA substrate cleavage | hit rate 0.28% among 350,000 | Potency, µM (highest dose often 130 µM), most hits filed as inhibitors | Q9NUW8; note: nearly all actives have a fitted effect of over 40% in size
# Target sequence (Q9NUW8 whole entry, looked up): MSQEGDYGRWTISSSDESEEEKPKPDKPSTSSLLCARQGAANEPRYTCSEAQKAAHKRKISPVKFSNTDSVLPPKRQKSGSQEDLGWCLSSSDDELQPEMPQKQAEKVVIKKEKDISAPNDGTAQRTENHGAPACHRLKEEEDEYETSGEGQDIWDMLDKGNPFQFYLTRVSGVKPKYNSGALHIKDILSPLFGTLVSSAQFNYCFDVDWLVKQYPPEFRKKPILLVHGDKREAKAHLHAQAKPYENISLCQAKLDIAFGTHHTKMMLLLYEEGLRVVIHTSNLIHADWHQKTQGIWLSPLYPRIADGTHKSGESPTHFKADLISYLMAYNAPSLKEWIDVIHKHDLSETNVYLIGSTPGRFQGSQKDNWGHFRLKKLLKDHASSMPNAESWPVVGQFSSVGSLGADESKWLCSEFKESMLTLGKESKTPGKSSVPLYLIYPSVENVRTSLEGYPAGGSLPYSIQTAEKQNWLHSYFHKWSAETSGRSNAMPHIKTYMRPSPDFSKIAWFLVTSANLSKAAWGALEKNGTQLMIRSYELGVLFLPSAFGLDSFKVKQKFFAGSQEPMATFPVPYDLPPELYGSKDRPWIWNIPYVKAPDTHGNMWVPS
#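 Signal: AlphaScreen proximity between streptavidin donor and anti-FITC acceptor beads on intact substrate. Reaction: Tdp1 1 nM, substrate 15 nM final, 5 min RT after 15 min compound preincubation.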
# Numbers stand for hits; . = inactive; ? = inconclusive; / = no result shown; [ ] = remark or other dose. Unless noted, calls come from the whole dose curve; as a rule, active = well fitted curve in the direction sought with a large enough effect; inconclusive = small, poorly fitted or top-dose-only effect, or another doubt; inactive = no such curve, though single readings can be large; an effect the other way counts as inactive or inconclusive.
SMILES,DT40 TDP1 no CPT,ClpP mod,DT40 TDP1 CPT,TDP1 inh
FC(F)(F)c1ccc(Cl)c(NC(=S)N/N=C/c2ccccc2Cl)c1,?,.,?,.
Fc1ccc(CNc2ncnc3c2cnn3-c2ccccc2)cc1,?,35.5µM,?,.
O=C(N/N=C/c1cccc(OC(=O)c2cccc(Br)c2)c1)c1ccncc1,.,.,?,.
CC(=O)O[C@@H]1C(=O)O[C@@H]2[C@H]1OC(=O)[C@@H]2OC(C)=O,.,/,.,/
COc1ccc(OCc2ccc(-c3nc(C#N)c(N4CCN(C)CC4)o3)o2)cc1,14.6µM,28.2µM,?,.
C[C@H](NC(=O)OC(C)(C)C)C(=O)N/N=C/c1cccc2nccnc12,.,.,.,.
CCCN(CC(=O)Nc1ccccc1C)C(=O)/C=C/c1ccc(S(=O)(=O)N2CCCCCC2)cc1,20.6µM,.,?,/
CSc1ncc(Cl)c(C(=O)C(C#N)c2nc3c(C)cc(C)cc3c(=O)[nH]2)n1 (stereo not drawn),26µM,.,?,.
Cc1cnc(C(=O)Nc2cccc(-c3nnc4n3CCCCC4)c2)cn1,.,.,.,.
CCC1CN(C(=O)N2CCC(C(=O)N3CCN(c4cccc(C)c4C)CC3)CC2)c2ccccc2O1 (stereo not drawn),5.8µM,.,7.3µM,.
O=C(NCc1ccccc1)c1[nH]c(C(F)(F)F)nc1-c1ccccc1,.,.,.,/
CCn1c(C(=O)NCc2ccccc2C)cc2oc3ccccc3c21,?,.,.,.
Cc1ccc2c(c1)N(C(=O)N1CCC(C(=O)NCCC3=CCCCC3)CC1)CC(C)O2 (stereo not drawn),18µM,.,?,.
O=[N+]([O-])c1cc2c(cc1C=Nc1ccccc1)OCO2,.,?,?,.
CCOc1ccc(-n2c(SCC(=O)Nc3ccc(CC)cc3)nc3n[nH]c(C)c3c2=N)cc1,21µM,/,?,.
FC(F)(F)COc1cc(-c2nnc(SCc3ccccc3)n2Cc2ccco2)cc(OCC(F)(F)F)n1,29µM,.,?,.
NC(=O)c1ccc[n+]([C@H]2O[C@@H](COP(=O)([O-])OP(=O)(O)OC[C@H]3O[C@@H](n4cnc5c(N)ncnc54)[C@H](O)[C@@H]3O)[C@H](O)[C@@H]2O)c1,?,.,?,/
COc1ccc(CN2C(=O)c3ccccc3NC2c2ccc(OC)c(COc3ccc(NC(C)=O)cc3)c2)cc1 (stereo not drawn),/,/,/,.
CC(=O)c1ccc(C(C)(C)c2ccc(C(C)=O)s2)s1,23µM,.,?,.
Cc1onc(-c2ccccc2Cl)c1C(=O)Nc1ccccc1,?,.,11.6µM,.
O=c1cc(Nc2ccc3c(c2)OCCO3)[nH]c(=O)n1-c1ccc(Cl)cc1,18µM,.,23µM,.
CCOc1ccc(Cl)cc1S(=O)(=O)n1nnc2ccccc21,?,.,16.4µM,.
O=C(C1CCN(S(=O)(=O)c2ccc(Br)s2)CC1)N1CCCCC1,21µM,/,?,.
CC(=O)N1CCc2cc(C(=O)CN3CCN(c4cccc(Cl)c4)CC3)ccc21,21µM,.,15µM,.
CN1CCN(CCCNC(=O)c2cc3c(-c4ccc(Cl)cc4)nn(C)c3s2)CC1,?,.,.,.
SMILES,DT40 TDP1 no CPT,ClpP mod,DT40 TDP1 CPT,TDP1 inh
CCc1ccc(S(=O)(=O)c2cn(CC)c3cc(N4CCOCC4)c(F)cc3c2=O)cc1,?,?,15µM,.
CC1CCCCN1CCNC(=O)c1ccc2c(c1)N(Cc1ccccc1)C(=O)c1ccccc1S2(=O)=O (stereo not drawn),?,.,?,.
Cc1ccc2[nH]cc(C(=O)CN3CCN(C)CC3)c2c1,.,.,.,.
O=C(CNS(=O)(=O)Cc1ccccc1)NNc1ccccc1,?,.,.,/
O=C(NCCc1ccccn1)c1c(-c2ccccc2)sc2ccccc12,16µM,.,?,.
COCCCNc1nc2c(c(=O)n(Cc3ccc(OC)cc3)c(=O)n2C)n1C,.,.,.,/
OCC[C@@H]1C[C@H](O)[C@@H](O)[C@@]2(OCCCc3cc(C(F)(F)F)ccc32)O1,.,.,.,/
CC(C)(c1ccccc1)c1ccc(OCCCN2CCNCC2)cc1,7.31µM,/,5.8µM,.
COc1cccc(C(=O)Nc2cccc(-c3ccc(N4CCOCC4)nn3)c2)c1,?,.,.,.
Cc1cc(C)c(C(O)c2ncc(-c3ccccc3Cl)[nH]2)c(C)c1 (stereo not drawn),?,.,?,/
CC(C)(C)C(=O)Nc1ccc2oc(-c3cc(F)c(F)cc3Cl)nc2c1,?,32µM,?,.
Cc1onc(-c2ccc(Cl)cc2Cl)c1-c1csc(COc2ccccc2)n1,?,/,.,.
O=C(CNc1ccc(Cl)cc1)c1ccc(Br)cc1,.,.,.,.
O=C(NCCc1cccs1)C(c1ccccc1)c1ccccc1,?,.,?,/
COc1ccccc1/C=C1\C=Cc2ccccc21,?,.,?,/
CS(=O)(=O)N1CCC(c2noc(-c3ccc(C(F)(F)F)cc3)n2)CC1,10µM,.,9.2µM,.
CC1CCc2cc(F)ccc2N1S(=O)(=O)c1ccc(F)cc1 (stereo not drawn),?,/,.,.
Cc1cc(C)c2sc(N(Cc3cccnc3)C(=O)CCOc3ccccc3)nc2c1,?,.,18µM,.
CCNc1nc(Oc2ccc(C(=O)OC)cc2)nc(N(C)C)n1,?,?,?,.
O=C(Nc1cc(Cl)cc(Cl)c1)N1CCCC1,?,.,?,.
C[C@@H]1CCCCO[C@@H](CN(C)Cc2ccncc2)[C@@H](C)CN([C@H](C)CO)C(=O)c2cc(NC(=O)c3ccccc3)ccc2O1,?,.,.,/
CCCCN(CC(=O)NCc1ccc(Cl)cc1)S(=O)(=O)c1ccc2c(c1)OCCO2,23.1µM,.,?,.
COc1ccc(-n2cnc3cc(C(=O)NCCC4=CCCCC4)ccc32)cc1,?,.,18.4µM,.
C=CCc1cc(/C=C2/NC(=S)NC2=O)cc(OC)c1O,21µM,.,15µM,.
COc1cc(NC(=O)c2cc(C)nc3c2c(C)nn3-c2ccccc2Cl)cc(OC)c1,23.1µM,.,?,.
SMILES,DT40 TDP1 no CPT,ClpP mod,DT40 TDP1 CPT,TDP1 inh
COC(=O)c1ccc2c(c1)C(=O)/C(=C/c1ccc(C)cc1)O2,13µM,28µM,18µM,.
CN(C)CCNc1ncnc2c1ncn2[C@H]1CN(Cc2ccc3c(c2)OCO3)C[C@@H](CO)O1,.,.,.,/
CC(=O)c1ccc(NC(=O)CN2C(=O)NC(C)(c3ccc4c(c3)OCCO4)C2=O)cc1 (stereo not drawn),?,.,.,.
CCc1nc2ccc(C(=O)NC3CCN(Cc4ccccc4)CC3)cn2c1N(C)Cc1cc2ccccc2s1,21µM,.,26µM,/
Cc1ccc(CNC(=O)COC(=O)c2ccc(S(=O)(=O)N3CCOCC3)cc2)cc1,.,.,.,.
COc1ccc(Nc2ncnc3c2nc2n3CCCCC2)cc1,?,.,.,.
CC1CCN(C(=O)Nc2ccc3nc(-c4ccco4)c(-c4ccco4)nc3c2)CC1,?,.,11.2µM,/
COC(=O)[C@H](Cc1ccccc1)NC(=O)O[C@@H]1C(=O)c2cc(OC)ccc2O[C@H]1c1cccc(OC)c1,/,/,/,.
CC(CNC(=O)c1ccc2c(c1)nc1n2CCCCC1)c1ccccc1 (stereo not drawn),?,.,23.1µM,.
CC(=O)N[C@@H](CCC(=O)O)C(=O)O,.,/,.,.

# Compound activity as filed in PubChem BioAssay.
